Bioassay records from PubChem.
IP6K1 inh: blocks human inositol hexakisphosphate kinase 1. Q92551. IP6K1 kinase, ADP-Glo luminescence, 2 h; stronger effect = lower value. activity change, % (series mostly up to about 58 µM). 140,000 compounds, 0.81% hits; in the data active = activity change below about -25%; also: % is scaled to controls: 0 for no effect and ±100 for the full control effect
Target sequence (Q92551 whole entry, looked up): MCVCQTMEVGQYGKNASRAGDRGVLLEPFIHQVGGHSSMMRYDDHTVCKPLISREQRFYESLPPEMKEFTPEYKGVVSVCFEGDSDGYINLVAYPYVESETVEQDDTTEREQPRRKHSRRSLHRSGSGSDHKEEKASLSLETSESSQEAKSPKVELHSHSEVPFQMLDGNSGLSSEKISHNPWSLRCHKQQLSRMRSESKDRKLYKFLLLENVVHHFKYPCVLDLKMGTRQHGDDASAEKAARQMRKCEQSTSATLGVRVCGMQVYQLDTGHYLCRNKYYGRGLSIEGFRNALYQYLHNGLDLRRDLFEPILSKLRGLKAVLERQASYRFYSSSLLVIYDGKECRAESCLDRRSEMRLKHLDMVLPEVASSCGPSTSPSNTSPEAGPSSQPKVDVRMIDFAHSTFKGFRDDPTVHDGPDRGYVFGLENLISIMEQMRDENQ
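ADP-Glo luminescence measures ADP made by human IP6K1 during a 2 h RT reaction with ATP/IP6 (mix at 1.3 mM/130 uM); top library doses 57.5 and 19.1 uM final.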
SNCA expr inhib: inhibitors of alpha-synuclein (SNCA) gene expression. HEK-293 SNCA-luciferase knock-in, luminescence, 24 h. AID 1671194. 140,000 compounds, 0.17% hits. Potency, µM (doses to about 57.2 µM), for the others: at the top dose activity change, negative = inhibition, hits mostly inhibitors;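 also: potency is read from the fitted curve at half-maximal effect; plate controls were DMSO cells for no effect and cell-free wells for full effect; nearly all actives have a fitted effect of over 45% in size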
KDM5B inh: inhibitors of human KDM5B histone demethylase; Q9UGL1; KDM5B demethylase, FDH-coupled NADH fluorescence (FDH is formaldehyde dehydrogenase); Potency, µM (series often up to 57.7 µM), usual class: inhibitors; 220,000 compounds, 2.6% hits; AID 1347165; also: potency is read from the fitted curve at half-maximal effect; 0% is about no effect; nearly all actives have a fitted effect of over 70% in size
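Coupled FDH/NAD⁺ fluorescence readout. KDM5BΔAP 200 nM final; compound titration, 10 min RT preincubation; substrate mix 12.5 µM H3K4me3, 25 µM 2-OG, 50 µM Fe(II), 100 µM ascorbate, 0.25 mM NAD⁺, 0.25 U/mL FDH; ΔRFU over 30 min.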
HEK293 viab: counter-screen for SNCA expression inhibitors: cell viability | 150,000 compounds, 0.12% hits | HEK-293-SNCA-luc viability, GF-AFC fluorescence, 24 h | Potency, µM (top dose mostly 57.1 µM), inactives show top-dose activity change, negative = cytotoxicity, actives largely listed as cytotoxic;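 also: potency is read from the fitted curve at half-maximal effect; 0% = DMSO-treated cells and -100% = medium-only wells without cells; nearly all actives have a fitted effect of over 30% in size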
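HEK-293-SNCA-luc cells (1500/well) plated 24 h, then exposed 24 h to a dilution series; GF-AFC added 30 min at 37C, fluorescence 405/540 nm; normalised to medium-only and DMSO wells, Hill fit.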
* hit, by the source's call; i = inactive; ? = inconclusive; nt = no result given; [ ] = dose if it differs, or a comment. In the library only some 2.8% were active in any assay of this set; here they are far more common. Unless noted, calls follow the shape of the dose curve; as a rule, active = well fitted curve in the direction sought with a large enough effect; inconclusive = small, poorly fitted or top-dose-only effect, or another doubt; inactive = no such curve, though single readings can be large; an effect the other way counts as inactive or inconclusive.

SMILES | IP6K1 inh | SNCA expr inhib | KDM5B inh | HEK293 viab
CC(C)c1ccc(S(=O)(=O)c2nnn3c2nc(N2CCCCC2)c2ccccc23)cc1 | 10 | -26% | 89µM* | 1%
O=C(c1nc(-c2ccc(F)cc2)c2cnccn12)N1CCOCC1 | 0 | 5%[87.6 µM] | 40µM* | 0%[87.6 µM]
O=C(COc1ccccc1)N1CCCC2(C1)Nc1cccnc1NC2=NCc1ccccc1 (stereo not drawn) | 5 | -8% | ? | -1%
Cc1ccc(S(=O)(=O)c2nc(-c3cccs3)oc2SC(C)C)cc1 | -6 | 20% | ? | 2%
CC(=O)N1CCCC(CNc2nccc(-c3c(C)nn(C)c3C)n2)C1 (stereo not drawn) | -9 | 8% | 28µM* | 4%
CCOC(=O)c1c(C)n(CC)c2ccc(OC(=O)c3ccccc3C)cc12 | nt | nt | i | nt
Oc1cc(O)cc(C=Cc2ccc(O)c(O)c2)c1 | nt | -1% | nt | -14%
COc1ncc(-c2nccc3c(=O)cc(N4CCN(C)CC4)oc23)cn1 | 9 | -1%[87.6 µM] | 35µM* | 4%[87.6 µM]
O=C(/C=C/Nc1ccc(F)cc1)C(F)(F)F | nt | nt | i | nt
CC(C)CN1CCC[C@H]1c1nc(-c2ccnc(N3CCOCC3)c2)no1 | 0 | 1%[87.6 µM] | 32µM* | -11%[87.6 µM]
CCCN1CNC(=S)N(N2CN(CCC)CNC2=S)C1 | nt | nt | i | nt
c1ccc(Oc2ccc(Nc3cnc4ccc(N5CCOCC5)nn34)cc2)cc1 | -14 | ? | ? | 7%[87.6 µM]
N#Cc1ccc(Oc2cccc(F)c2)cc1 | nt | nt | i | nt
COc1ccc(CCNC(=O)c2cc3c(-c4ccccc4F)nn(C)c3s2)c(OC)c1 | 5 | -8% | ? | -17%
CNC(=O)c1cc(C2CC2)nc2onc(C3CCN([S+](=O)([O-])c4cccs4)CC3)c12 | -16 | nt | nt | nt
CN(CC(=O)NC(C1CC1)C1CC1)c1ccccc1 | nt | nt | i | nt
Cc1ccc(Cl)cc1-n1nc(-c2c(C)nc3scc(CC(=O)NCC(C)C)n3c2=O)cc1C | 7 | -22% | 22µM* | -7%
CN1CCC(N(C)S(=O)(=O)c2ccc(NC(=O)c3cc4c(F)cccc4s3)cc2)CC1 | nt | nt | i | nt
CC#CC(=O)Nc1ccc2ncnc(Nc3cccc(Br)c3)c2c1 | 2 | nt | nt | ?
CC1(COc2cccnc2)COc2ccc(C(=O)NCc3cccs3)cc2N1 (stereo not drawn) | 1 | -1%[87.6 µM] | 35µM* | 0%[87.6 µM]
COc1ccc(CN2CCOc3nc(-c4cccc(NC(C)=O)c4)ncc3C2=O)cc1 | 4 | 11%[87.6 µM] | ? | -2%[87.6 µM]
O=C(NCCCn1ccnc1)c1ccc2nc(-c3ccc(F)cc3)cn2c1 | -2 | 163% | 32µM* | 1%
CN(Cc1cccc(C(F)(F)F)c1)C(=O)C1(c2ccc(Cl)cc2)CCOCC1 | -5 | -11% | i | -3%
COc1ccccc1-c1cnc(Nc2cccnc2)c2c1CCO2 | 11 | 15%[87.6 µM] | i | -16%[87.6 µM]
CN(C)CCOCC1(C)COc2ccc(C(=O)NCc3ccc(F)cc3)cc2N1 (stereo not drawn) | -11 | -9%[87.6 µM] | 40µM* | 10%[87.6 µM]
SMILES | IP6K1 inh | SNCA expr inhib | KDM5B inh | HEK293 viab
COc1cccc(C2CNC(=O)c3nc(Cn4nc(C)c(C)c4C)[nH]c3C2)c1 (stereo not drawn) | -2 | 11% | i | -3%
c1ccc(-c2nnc3ccc(NC4CCCCC4)nn23)nc1 | -13 | 10%[87.6 µM] | ? | -1%[87.6 µM]
CN(Cc1cccnc1)c1ccc(-c2nc(COc3ccccc3)no2)cn1 | 15 | 31% | 35µM* | -11%
Cc1nn2c(c1-c1ccccc1[S+](C)(=O)[O-])N(CCCc1ccccc1)CCC2 | 24 | ? | 25µM* | ?
Cc1cccc(-c2nccc3c(=O)cc(N4CCN(C)CC4)oc23)c1 | -16 | -16%[87.6 µM] | 35µM* | ?
COc1cc(C2CC(=O)Oc3c2c(=O)[nH]c2ccccc32)cc(OC)c1OC (stereo not drawn) | -14 | 17% | ? | 5%
CN(C)c1ncc2c(n1)C(C)(C(=O)NCCCn1ccnc1)CCC2 (stereo not drawn) | -4 | 5%[87.6 µM] | 35µM* | 9%[87.6 µM]
COc1ccc(-c2ccc3nnc(CNC(=O)c4ccc(C#N)cc4)n3n2)cc1 | -10 | 1% | i | -7%
O=C(C1CCCC1)N1CCCN(c2nc3ncccc3o2)CC1 | -14 | -16%[87.6 µM] | 28µM* | -1%[87.6 µM]
O=C(N[C@H](C1CCNCC1)C1CC(O)C1)c1cccc(=O)[nH]1 (stereo partly drawn) | 6 | -6% | 22µM* | 4%
CCc1cccc2c(C(=O)O)cc(-c3cc(C)ccc3C)nc12 | nt | nt | i | nt
CC(C)=CCC1(CO)CCCN(Cc2cc(=O)n3cc(C)sc3n2)C1 (stereo not drawn) | -7 | -3% | 28µM* | -6%
Cc1noc(C)c1-c1cc2cc(C(C)C)oc2c(N2CCS(=O)(=O)CC2)n1 | -16 | -1%[87.6 µM] | 32µM* | 4%[87.6 µM]
COc1ccc2cc(CN3CCC(OC)CC3)c(-c3cccc(C)c3)nc2c1 | 13 | -1% | 25µM* | -19%
COCCNC(=O)c1ccc2c(c1)N(C)C(CC(=O)N1CCCOCC1)CO2 (stereo not drawn) | 4 | 3% | 32µM* | -3%
O=C(N[C@H]1CCOC[C@H]1C1CCOCC1)c1cc(=O)[nH]c2ccc(F)cc12 | 3 | 5% | 22µM* | 3%
COc1cccc(-c2ccc(CN3CCCC(NC(=O)Cc4ccccn4)C3)cc2)c1 (stereo not drawn) | -7 | 18% | nt | -17%
CSc1ccc2cc(CN(C)CCO)c(-c3ccc(Cl)cc3)nc2c1 | 28 | -7% | 28µM* | 1%
CN(Cc1ccc2nsnc2c1)C(=O)c1ccc(CCC(C)(C)O)cc1 | 21 | -7% | ? | -6%
Cc1ccc(NC(=O)CSc2cn(C)c3ccccc23)cc1 | nt | nt | i | nt
Cc1cc2cc(-c3c(C)noc3C)nc(-c3ccc([S+](C)(=O)[O-])cc3)c2o1 | -18 | 24%[87.6 µM] | 35µM* | 0%[87.6 µM]
CCOc1ccc(C(=O)N2CCC3(CC2)CN(c2ncccn2)CC3CO)cc1 (stereo not drawn) | -1 | -11% | 25µM* | -18%
COc1ccc(/C=C/C(=O)Nc2ccccc2C(=O)O)cc1OC | 8 | 1.6µM* | nt | 2%
COc1ccc(N2CCN(C(=O)CCc3ccnc(N4CCOCC4)c3)CC2)cc1 | 14 | -10% | ? | 17%
COc1ccccc1-c1nc2cnccn2c1NCCC(=O)Nc1cc(F)ccc1F | 30 | -1% | 28µM* | ?
COc1ccc(-c2cc3nc4c(c(=O)n3[nH]2)CN(C(=O)c2ccc(Cc3c(C)noc3C)o2)CC4)cc1 | 14 | ? | 28µM* | -10%
COCc1ccc2c(c1)c(OC(C)(C)C(=O)NCCN1CCOCC1)nn2Cc1cccnc1 | -5 | 7% | i | 1%
